According to PubChem BioAssay:

The molecules below were run against PEG-3 (UniProt Q6IN02) (assay: Peg3 promoter luciferase inhibitors, potency, dose response, cell-based, HeLa, CREF/GAPDH counter-screen panel (AID 624167)). Details: CREF/GAPDH counter-screens; HeLa PEG-Prom luciferase reporter, overnight, run 1, dose range 1, at 100 µM (top of the series) unless noted.
Sequence of PEG-3 (Q6IN02 whole entry, looked up): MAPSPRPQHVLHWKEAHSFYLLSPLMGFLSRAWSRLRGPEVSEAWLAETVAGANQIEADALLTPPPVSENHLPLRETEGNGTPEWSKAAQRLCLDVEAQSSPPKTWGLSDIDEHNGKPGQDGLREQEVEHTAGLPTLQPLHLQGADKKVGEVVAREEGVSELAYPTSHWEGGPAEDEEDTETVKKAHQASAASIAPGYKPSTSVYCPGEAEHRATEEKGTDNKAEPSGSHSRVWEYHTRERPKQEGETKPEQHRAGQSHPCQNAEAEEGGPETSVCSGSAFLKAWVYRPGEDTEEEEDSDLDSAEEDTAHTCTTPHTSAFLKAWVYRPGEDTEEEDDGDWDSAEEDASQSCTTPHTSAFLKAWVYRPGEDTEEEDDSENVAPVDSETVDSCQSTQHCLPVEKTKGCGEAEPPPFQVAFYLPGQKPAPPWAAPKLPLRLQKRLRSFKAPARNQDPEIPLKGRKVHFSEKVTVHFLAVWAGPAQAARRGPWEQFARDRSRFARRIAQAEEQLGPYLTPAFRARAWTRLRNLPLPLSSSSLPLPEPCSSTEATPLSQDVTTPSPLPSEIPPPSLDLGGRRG

| Compound | inhibition [%] |
| --- | --- |
| O=C(Nc1ncc([N+](=O)[O-])s1)c1ccc2c(c1)OCO2 | 96.1 |
| Cc1oc(-c2ccc3c(c2)OCCO3)cc1C(=O)O | 101 |
| COc1cc(/C=C2\SC(=Nc3ccccc3OC)NC2=O)ccc1O | -37 |
| COC(CNC(=O)c1ccc2c3c(onc13)-c1ccccc1C2=O)OC | 102 |
| O=C(Nc1nc2cc3c(cc2s1)OCO3)C1=COCCO1 | 88.1 |
| O=C(Nc1ccccc1C(=O)Nc1nnc(C(F)(F)F)s1)c1ccccc1 | 93 |
| Cc1cc(C(=O)CN2C(=O)c3ccccc3S2(=O)=O)c(C)n1-c1ccccc1 | 98.9 |
| CN=c1scc(-c2cccs2)n1/N=C/c1ccccc1O | 93.6 |
| COCCCNC(=O)c1ccc(Cn2c(=O)c3ccccc3n(Cc3ccccc3C#N)c2=O)cc1 | 63.4 |
| Cc1cc(Br)ccc1NC(=O)CNC(=O)Cn1ncc(Cl)c(Cl)c1=O | 99.8 |
| O=C(NC(=O)c1ccccc1)Nc1ccccn1 | 98.8 |
| COc1ccc2c(c1)sc1nc(-c3ccccc3)cn12 | 100 |
| N=c1n(CC(=O)c2ccc([N+](=O)[O-])cc2)c2ccccc2n1Cc1ccc(Cl)cc1 | 99.6 |
| O=C(O)c1cccc(COc2ccc(CO)cc2Cl)c1 | 97.3 |
| O=C(Nc1nc2ccccc2[nH]1)c1ccccc1F | 97.3 |
| Cc1ccc(C(C[N+](=O)[O-])Sc2ccc(N)cc2)cc1 (centres undefined) | 98.7 |
| COc1ccc(C(=O)NNC(=O)c2ccccn2)cc1 | 102 |
| NC(Cc1ccc(F)cc1)c1csc(Nc2cc(Oc3ccccc3)ncn2)n1 (centres undefined) | 102 |
| Cc1nc(C)c(C(=O)N/N=C/c2cc(Br)ccc2O)s1 | 101 |
